Laboratory results from PubChem BioAssay AID1445 (SRMLSC, 2008).
Out of some 220,000 compounds screened, about 910 (0.41%) were called active.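 How the source made its calls: active means primary inhibition above the hit cutoff, then over 50% inhibition at one or more dose response concentrations (cut at about 23% in these data, passing the limit was not always enough); inconclusive means conflicting primary data, or primary hits not chosen for dose response; inactive means low primary inhibition, or under 50% at every dose.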 Shown is part of a subset that was picked to be rich in actives. Entries with a potency or affinity are not part of this list.

biological target: Aminopeptidase N (Plasmodium falciparum (isolate 3D7)) (UniProt O96935); experiment: P. falciparum M1AAP inhibitors, biochemical, fluorogenic H-Leu-NHMec substrate, 1536-well (AID 1445); settings: recombinant M1AAP, H-Leu-NHMec fluorogenic kinetic assay; at 30 µM, stronger effect = higher value unless noted;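 further: plate controls were DMSO full reaction for no effect and no enzyme background for full effect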
Sequence (O96935 whole entry, looked up): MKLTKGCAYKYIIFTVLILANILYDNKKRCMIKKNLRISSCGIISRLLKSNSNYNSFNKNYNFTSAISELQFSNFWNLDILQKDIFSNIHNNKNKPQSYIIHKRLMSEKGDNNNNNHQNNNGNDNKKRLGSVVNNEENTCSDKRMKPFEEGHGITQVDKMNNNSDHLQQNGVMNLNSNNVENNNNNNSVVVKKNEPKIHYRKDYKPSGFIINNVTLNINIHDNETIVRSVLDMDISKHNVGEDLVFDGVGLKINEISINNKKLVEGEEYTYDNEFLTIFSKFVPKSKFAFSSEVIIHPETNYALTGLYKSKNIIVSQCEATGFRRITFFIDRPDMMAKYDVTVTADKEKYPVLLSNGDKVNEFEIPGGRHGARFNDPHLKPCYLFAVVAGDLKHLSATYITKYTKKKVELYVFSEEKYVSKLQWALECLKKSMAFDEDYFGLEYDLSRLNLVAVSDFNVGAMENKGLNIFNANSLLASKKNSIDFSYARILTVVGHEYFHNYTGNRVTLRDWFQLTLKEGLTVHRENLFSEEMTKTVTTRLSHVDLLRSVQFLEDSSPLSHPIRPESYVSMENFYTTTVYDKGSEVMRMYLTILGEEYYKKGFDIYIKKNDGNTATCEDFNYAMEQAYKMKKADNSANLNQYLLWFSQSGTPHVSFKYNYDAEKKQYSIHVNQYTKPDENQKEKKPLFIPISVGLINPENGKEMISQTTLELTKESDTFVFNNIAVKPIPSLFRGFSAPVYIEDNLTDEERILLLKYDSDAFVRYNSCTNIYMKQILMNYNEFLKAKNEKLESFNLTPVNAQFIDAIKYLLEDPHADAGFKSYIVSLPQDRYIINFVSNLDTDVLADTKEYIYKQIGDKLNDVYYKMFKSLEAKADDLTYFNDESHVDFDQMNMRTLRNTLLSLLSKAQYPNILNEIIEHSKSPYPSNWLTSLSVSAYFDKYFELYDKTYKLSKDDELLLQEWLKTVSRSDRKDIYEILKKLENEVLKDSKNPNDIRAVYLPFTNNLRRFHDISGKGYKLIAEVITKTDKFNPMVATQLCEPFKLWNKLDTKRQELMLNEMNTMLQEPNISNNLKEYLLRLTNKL

Row | Compound | inhibition
1 | CCc1cc(=O)oc2cc(C)c(CN3CCCC3)c(O)c12 | 13.6% (inactive)
2 | COC(=O)[C@@H](NC(=O)NC(C)CCc1ccccc1)C(C)C (stereo not given in full) | 23.4% (active)
3 | Cc1ccc2c(CN3C(=O)NC4(CCCCC4)C3=O)cc(=O)oc2c1C | 8.97% (inactive)
4 | CSc1ncc(Cl)c(C(=O)Nc2nnc(SC/C=C/c3ccccc3)s2)n1 | 30% (inactive)
5 | COc1ccccc1N1C(=O)c2ccc(C(=O)Nc3nccs3)cc2C1=O | 7.44% (inactive)
6 | CSC1=N/C(=C\c2ccc(Br)o2)C(=O)S1 | 1.89% (inactive)
7 | CCOC(CCn1c(SCC(=O)Nc2cc(C)on2)nc2ccccc2c1=O)OCC | 4.19% (inactive)
8 | Cc1ccc(-n2nnnc2SCC(=O)Nc2ccccc2-c2ccccc2)cc1C | -2.36% (inactive)
9 | Cc1ccccc1CS(=O)(=O)Cc1ccc(C(=O)NCc2ccccn2)o1 | 11.9% (inactive)
10 | Cc1ccc(C(C(=O)NC(C)(C)C)N(Cc2cccs2)C(=O)c2ccc3c(c2)OCCO3)cc1 (stereo not given) | 9.95% (inactive)
11 | Cc1oc2c(C)c3oc(=O)c4c(c3cc2c1C)CCC4 | 9.19% (inactive)
12 | Cc1ccc(S(=O)(=O)NCC(=O)N(CC(=O)NCC2CCCO2)C2CCCC2)cc1 (stereo not given) | 4.45% (inactive)
13 | O=C(NCc1ccc(Cl)cc1)C1CCN(S(=O)(=O)c2ccccc2)CC1 | 11.8% (inactive)
14 | CCC(=O)N(Cc1ccco1)C1CC(=O)N(c2ccccc2)C1=O (stereo not given) | 0.67% (inactive)
15 | Cc1ccc(NC(=O)NC2=NN(c3ccccc3)C(=O)/C2=C2/CCCN2C)cc1 | 8.56% (inactive)
16 | COC(=O)c1ccc(CSc2nc(C(F)(F)F)c3c(c2C#N)CCC3)o1 | 3.42% (inactive)
17 | O=C1c2ccccc2C(=O)N1n1c(=O)[nH]c2ccccc2c1=O | 2.13% (inactive)
18 | O=S(=O)(Nc1nc2ccccc2nc1Cl)c1ccccc1 | 7.23% (inactive)
19 | CN1CCN(Cc2c(O)ccc3c(-c4ccccc4)cc(=O)oc23)CC1 | 20.2% (inactive)
20 | COc1ccccc1-c1n[nH]c(=S)n1-c1ccccc1 | 2.6% (inactive)
21 | Cc1ccc(NC(=O)CN2C(=O)S/C(=C\c3ccc(-c4cccc(C(=O)O)c4C)o3)C2=O)cc1 | 0.51% (inactive)
22 | Cc1nc(NS(=O)(=O)c2ccccc2)sc1C(=O)NN | 6.77% (inactive)
23 | CC1CCc2nc3ccc(S(=O)(=O)N4CCC(C(=O)N5CCCCCC5)CC4)cc3c(C(=O)O)c2C1 (stereo not given) | 13.6% (inactive)
24 | CCS(=O)(=O)N1CCC(C(=O)NCc2cccs2)CC1 | 10.2% (inactive)
25 | COc1ccc(-n2c(Cc3cccn3C)nnc2SCC(=O)Nc2ccc(F)cc2)cc1 | 12% (inactive)
26 | C=CCn1c(=NC(=O)CC)n(C)c2ccccc21 | 0.56% (inactive)
27 | O=C(NC1CCN(C(=O)NC2CCCCC2)CC1)c1ccco1 | 11.5% (inactive)
28 | Cc1noc(NS(=O)(=O)c2ccc(NC(=O)CSc3n[nH]c(-c4ccccc4)n3)cc2)c1C | 19.9% (inactive)

Row | Compound | inhibition
29 | O=C(Nn1c(-c2ccccc2)nc2ccccc2c1=O)C1CCC1 | 8.13% (inactive)
30 | CCOC(=O)c1c(-c2ccc(-c3ccccc3)cc2)csc1NC(=O)C1C2CCC(O2)C1C(=O)O (stereo not given) | 3.79% (inactive)
31 | COc1cc(/C=N/Nc2nc(Nc3ccc(C)cc3)nc(-n3nc(C)cc3C)n2)cc(OC)c1OC | 0.21% (inactive)
32 | CCC(=O)N/C(N)=N/c1nc(C)c2cc(C)c(C)cc2n1 | 7.6% (inactive)
33 | Cc1ccc(Nc2cc(-n3nc(C)cc3C)ncn2)c(C)c1 | -27.3% (inactive)
34 | Cc1c(N=Cc2nc3ccccc3n2C)c(=O)n(-c2ccccc2)n1C | 27.3% (active)
35 | Cc1nc(N)sc1C(=O)OCC(C)C | -4.36% (inactive)
36 | CCn1c(SCC(=O)NCC2CCCO2)nnc1-c1ccccc1 (stereo not given) | 1.77% (inactive)
37 | Cc1cccc(C)c1OCC(=O)Nc1cccc(-c2nnc(-c3ccccc3)o2)c1 | 1.97% (inactive)
38 | CCc1cc2ccc(C)cc2nc1SCC(=O)Nc1cc(OC)c(OC)cc1C(=O)O | 17.6% (inactive)
39 | CCOc1cc(/C=N/N=C2/NC(=O)C(CC(=O)O)S2)ccc1OCc1ccc(Cl)cc1 (stereo not given) | 9.38% (inactive)
40 | Cc1ccc(C(=O)NCc2ccc(Cl)c(Cl)c2)o1 | 7.75% (inactive)
41 | Cc1cccc(C)c1NC(=O)CSc1nnc(-c2ccco2)c(-c2ccco2)n1 | 17.6% (inactive)
42 | O=C(COc1ncnc2c(Cl)cc(Cl)cc12)N1CCN(S(=O)(=O)c2ccccc2)CC1 | 5.95% (inactive)
43 | CC1=C(C#N)C(=O)NC(=O)/C1=C/c1ccc(-c2ccc(S(N)(=O)=O)cc2)o1 | 28.5% (inactive)
44 | COc1ccc(OCCSc2nnc(CC(=O)Nc3cccc(Cl)c3Cl)n2C)cc1 | 23.6% (active)
45 | O=C(Nc1ccccc1)/C(=C/c1cccnc1)NC(=O)c1ccco1 | -3.98% (inactive)
46 | COCC1CCN(Cc2cn(-c3ccccc3F)nc2-c2cc(C)sc2C)CC1 | 0.56% (inactive)
47 | N#CC1=C(N)C2=CCCC[C@H]2[C@H](c2ccc(Br)cc2)C1(C#N)C#N | 1.37% (inactive)
48 | O=C(CNC(=O)c1ccncc1)N/N=C/c1ccc(Br)cc1 | 7.31% (inactive)
49 | CCN(CC)S(=O)(=O)c1ccc2c(c1)nc(CCC(=O)OCC(=O)Nc1cc(Cl)cc(Cl)c1)n2C | 0.35% (inactive)
50 | COc1cc(C(=O)Nc2ccc([N+](=O)[O-])cn2)cc(OC)c1OC | 13.8% (inactive)
51 | COc1ccc(-c2cc(C#N)nc(Oc3ccc(Cl)cc3)n2)cc1 | 6.45% (inactive)
52 | COC(=O)c1sccc1S(=O)(=O)Nc1ccc(S(N)(=O)=O)cc1 | 2.58% (inactive)
53 | COC(=O)c1cc(C(=O)NCCN2C(=O)S/C(=C\c3cccs3)C2=O)cc([N+](=O)[O-])c1 | 9.47% (inactive)
54 | CCN(CC)Cc1c(O)c(Cl)cc2c3c(c(=O)oc12)CCCC3 | 9.62% (inactive)
55 | Fc1ccc(-c2nc3c(Cl)cc(C(F)(F)F)cn3c2Cl)cc1 | -1.92% (inactive)
